Lassa entry inh = qHTS for Inhibitors of binding or entry into cells for Lassa Virus; Lassa virus pseudotype entry inhibition, cell reporter; Potency, µM (highest dose often 37.9 µM), hits mostly inhibitors; 1.2% of 300,000 active; AID 540256, 2011; calls by dose curve; tested in HEK293 cells; also: nearly all actives have a fitted effect of over 50% in size
Pf growth 96h = Primary qHTS for delayed death inhibitors of the malarial parasite plastid, 96 hour incubation; P. falciparum luciferase reporter growth, 96 h; Potency, µM (series often up to 28.7 µM), most hits filed as inhibitors; 6.9% of 320,000 active; AID 504834, 2011
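96 h incubation, 37 C, 5% CO2, of luciferase-reporter P. falciparum-infected RBCs (2% hematocrit, 0.05% parasitemia final) with test compounds; endpoint luminescence.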
HCV inhibitor = qHTS Assay for Inhibitors of Hepatitis C Virus (HCV); Potency, µM (top dose mostly 41.8 µM), actives largely listed as inhibitors; Huh7.5.1 HCVcc-Cre infection, luciferase reporter, 44 h; 3.4% of 340,000 active; AID 651820, 2012
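Compounds are dispensed onto cells plated 4 h earlier at 1,000 per well, with HCVcc-Cre virus (about 0.5 moi) added next. Following 44 h of culture, luminescent signal is measured for 15 sec after 15 min with substrate at room temperature.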
Pf growth 48h = Primary qHTS for delayed death inhibitors of the malarial parasite plastid, 48 hour incubation; AID 504832, 2011; P. falciparum luciferase growth in erythrocytes, 48 h; 5.9% of 310,000 active; Potency, µM (series often up to 28.7 µM), actives largely listed as inhibitors
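Erythrocytes infected with P. falciparum carrying an integrated firefly luciferase reporter (2% hematocrit, 0.1% parasitemia final) were exposed to compounds in RPMI 1640 with 0.5% Albumax at 37 C, 5% CO2. Growth inhibition was scored as reduced luminescence.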
HCMV antiviral = qHTS Assay for inhibitors of the human cytomegalovirus (HCMV); activity change, negative = inhibition, % at 57.5 µM; 4.5% of 410,000 active; HFF cells, HCMV-luciferase reporter, 72 h; active compounds read low; in the data active = activity change below about -60%; inconclusive = no clear call, values can overlap the other calls; inactive = above about -39%
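Human foreskin fibroblasts infected with luciferase-reporter HCMV at MOI 1 PFU/cell, compounds at two doses. Luciferase measured 72 h post infection; normalized to buffer-only basal and Salinomycin (10uM) controls.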
MARV entry inh = qHTS for inhibitors of binding or entry into cells for Marburg Virus; Marburg virus pseudotyped entry inhibition, cell reporter; Potency, µM (highest dose often 37.8 µM), actives largely listed as inhibitors; 1.8% of 300,000 active; calls by dose curve; tested in HEK293 cells
Of the large screens only hits and unclear results are named; the others gave an inactive call. A selection: hits, their analogues and other compounds. The true share with any hit is near 14%. Unless noted, calls follow the shape of the dose curve; as a rule, active = well fitted inhibition curve with a large enough effect; inconclusive = small, poorly fitted or top-dose-only effect, or another doubt; inactive = no such curve, though single readings can be large or run the other way.

Cc1ccc(C(=O)Nc2cccc(C(F)(F)F)c2)cc1NC(=O)c1[nH]cnc1C(N)=O	none (no result: Lassa entry inh, Pf growth 96h, Pf growth 48h, MARV entry inh)
COc1ccc(N2CCN(C(=O)CSc3ccc([N+](=O)[O-])cc3)CC2)cc1	HCV inhibitor inconclusive, HCMV antiviral -65.0
O=C1c2ccccc2C(=O)N1CCc1c[nH]c2ccc(O)cc12	Pf growth 96h 3.3µM, HCV inhibitor inconclusive, HCMV antiviral inconclusive
CCn1nc(C)c(CCN(C)C(=O)Nc2cc(Cl)c(OC)cc2OC)c1C	none (no result: Pf growth 96h, HCV inhibitor, Pf growth 48h, MARV entry inh)
Clc1ccc(-c2noc(CN3CCCC3)n2)cc1	Pf growth 96h inconclusive, HCV inhibitor inconclusive, MARV entry inh inconclusive
COc1ccc(CNC(=O)CCSCc2ccccc2C)cc1	Pf growth 96h 3.3µM
COC(=O)c1sc2cccc(F)c2c1S(=O)(=O)N1CCN(c2ccccc2OC)CC1	Lassa entry inh inconclusive (no result: Pf growth 96h, HCV inhibitor, Pf growth 48h, MARV entry inh)
CNCCc1c[nH]c2ccccc12	none (no result: Lassa entry inh, HCMV antiviral, MARV entry inh)
COc1cc2c(cc1OC)C(c1ccc(Br)cc1)N(C(=O)c1ccccc1C(=O)O)CC2 (configuration not stated)	Pf growth 96h inconclusive (no result: Lassa entry inh, MARV entry inh)
CN(C)CC(=O)N1CC(=O)N2[C@H](CO)[C@@H](c3ccc(Br)cc3)[C@H]2C1	none (no result: Lassa entry inh, Pf growth 96h, HCV inhibitor, Pf growth 48h, MARV entry inh)
O=C(COC(=O)c1cccnc1)NC1CCCc2ccccc21 (configuration not stated)	none
Cc1ccc(CN2C(=O)C(F)(F)Oc3ccc(C)cc32)cc1	none (no result: Lassa entry inh, Pf growth 96h, HCV inhibitor, Pf growth 48h, MARV entry inh)
COCCCNC(=O)c1ccc(CS(=O)(=O)c2ccc(Br)cc2)o1	none (no result: Lassa entry inh, Pf growth 48h, MARV entry inh)
Cc1cc2c(cc1C)N(C(=O)CCl)CCN2C(=O)CCl	Lassa entry inh inconclusive, HCV inhibitor 3.98µM, MARV entry inh inconclusive (no result: Pf growth 96h, Pf growth 48h)
O=C(O)CCC(=O)N1CCc2cc(S(=O)(=O)NCc3ccc(F)cc3)ccc21	none (no result: Pf growth 96h, HCV inhibitor, Pf growth 48h)
NCCc1ccc(OCc2ccccc2)c(OCc2ccccc2)c1	Lassa entry inh inconclusive, Pf growth 96h 10.4µM, HCV inhibitor 7.94µM, Pf growth 48h inconclusive, HCMV antiviral -93.5, MARV entry inh inconclusive
CCOc1ccccc1C(=O)NC1CCN(CC(=O)Nc2cc(OC)ccc2OC)CC1	HCV inhibitor 11.2µM, Pf growth 48h inconclusive, HCMV antiviral inconclusive (no result: Lassa entry inh, MARV entry inh)
CC(NC(=O)c1ccccc1NC(=O)CN1CCN(c2ccccc2O)CC1)c1ccccc1 (configuration not stated)	Lassa entry inh inconclusive, Pf growth 96h 13.1µM, HCV inhibitor inconclusive, Pf growth 48h 5.86µM, MARV entry inh inconclusive
COc1ccc(NC(=S)N(Cc2ccc(N(C)C)cc2)Cc2ccco2)cc1	Lassa entry inh inconclusive, Pf growth 96h 0.66µM
CN(C(=O)CC1C(=O)NCCN1C/C=C/c1ccccc1)C1CCOCC1 (configuration not stated)	Pf growth 96h inconclusive
COc1ccc(N(C)C(=O)NCc2noc3ccc(C)cc23)c(OC)c1	HCMV antiviral -82 (no result: Pf growth 96h, HCV inhibitor, Pf growth 48h, MARV entry inh)
O=C(NCC(c1ccc(F)cc1)N1CCOCC1)c1cccnc1Sc1ccccc1 (configuration not stated)	Pf growth 96h inconclusive, HCV inhibitor inconclusive, Pf growth 48h inconclusive
CNCC(O)Cn1c2c(c3ccccc31)CCCC2 (configuration not stated)	HCV inhibitor 10µM, Pf growth 48h 10.4µM, MARV entry inh inconclusive
CCCCS(=O)(=O)/C=C\C=C/S(=O)(=O)CCCC	Lassa entry inh 11µM, Pf growth 96h inconclusive, HCV inhibitor 2.5µM, Pf growth 48h 9.3µM, MARV entry inh inconclusive (no result: HCMV antiviral)
CCOC(=O)c1[nH]c2c(c1C)C(=O)CC(c1ccc(OCC)c(OC)c1)C2 (configuration not stated)	HCV inhibitor inconclusive (no result: Pf growth 48h)
COC(=O)C1=C2C=C(C)CC(C)N2C(=O)NC1c1ccccc1 (configuration not stated)	none (no result: Lassa entry inh, Pf growth 96h, HCV inhibitor, Pf growth 48h, HCMV antiviral)
Cn1c(N)c(C(=O)COC(=O)c2ccccc2C(=O)c2ccc(Cl)cc2)c(=O)n(C)c1=O	HCV inhibitor inconclusive, MARV entry inh inconclusive (no result: Pf growth 96h, Pf growth 48h)
CC1CCc2onc(C(=O)N3CCN(c4ccccc4)CC3)c2C1 (configuration not stated)	HCMV antiviral inconclusive (no result: Pf growth 96h, HCV inhibitor, Pf growth 48h, MARV entry inh)
O=C(NCc1ccc2c(c1)OCO2)C1CCC(CNc2c(N3CCCC3)c(=O)c2=O)CC1 (configuration not stated)	Pf growth 48h inconclusive, HCMV antiviral -83.5 (no result: Lassa entry inh)
COc1ccc(-n2cnnc2SCC(=O)c2cc(C)n(Cc3cccs3)c2C)cc1	Lassa entry inh inconclusive, HCV inhibitor inconclusive
CCOc1ccc2[nH]c3c(NCCN(CC)CC)ncnc3c2c1	Pf growth 96h 2.1µM, Pf growth 48h 2.3µM, MARV entry inh inconclusive
COc1ccc(C(=O)Nc2ccc(N3CCCCCC3)cc2)cc1S(=O)(=O)N1CCOCC1	Pf growth 96h inconclusive, HCV inhibitor 8.9µM, Pf growth 48h 12µM, HCMV antiviral -86 (no result: Lassa entry inh, MARV entry inh)

Bioassay records (PubChem)
